rTrxR1 inhibitor: rat TrxR1 inhibition. O89049. recombinant rTrxR1, NADPH fluorescence consumption, selenite substrate. Potency, µM (series often up to 114 µM), inactives show at the top dose activity change, negative = inhibition, most hits filed as inhibitors. 390,000 tested, 1% active; also: potency is read from the fitted curve at half-maximal effect; nearly all actives have a fitted effect of over 65% in size
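Rat TrxR1 (90 nM in the dispensed reagent) was pre-reduced with 400 uM NADPH for 5 min at room temperature, then incubated with compound for 15 min. After 400 uM selenite was added, NADPH fluorescence (Ex 340/Em 450 nm) was followed for 8 min.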
TrxR1 substrate: substrates of rat thioredoxin reductase 1. O89049. purified TrxR1 substrate turnover, NADPH consumption readout. Potency, µM (top dose mostly 114 µM), for the others: top-dose activity change, negative = substrate turnover. 390,000 tested, 0.01% active; also: potency is read from the fitted curve at half-maximal effect; nearly all actives have a fitted effect of over 50% in size
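Rat TrxR1, dispensed at 90 nM, was prereduced with 400 uM NADPH (final) for 5 min at ~22 deg C, then incubated with compound 15 min before 400 uM selenite. A first-read NADPH fluorescence drop versus no-compound background flagged substrates.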
IDH1 R132H inh: human IDH1 R132H inhibition; O75874; IDH1-R132H enzyme, NADPH consumption, diaphorase/resazurin fluorescence; Potency, µM (series often up to 76.6 µM), without a hit: at the highest dose activity change, negative = inhibition, usual class: inhibitors; 390,000 tested, 0.093% active; also: potency is read from the fitted curve at half-maximal effect; nearly all actives have a fitted effect of over 65% in size
Target sequence (O75874 whole entry R132H, stated change not applied): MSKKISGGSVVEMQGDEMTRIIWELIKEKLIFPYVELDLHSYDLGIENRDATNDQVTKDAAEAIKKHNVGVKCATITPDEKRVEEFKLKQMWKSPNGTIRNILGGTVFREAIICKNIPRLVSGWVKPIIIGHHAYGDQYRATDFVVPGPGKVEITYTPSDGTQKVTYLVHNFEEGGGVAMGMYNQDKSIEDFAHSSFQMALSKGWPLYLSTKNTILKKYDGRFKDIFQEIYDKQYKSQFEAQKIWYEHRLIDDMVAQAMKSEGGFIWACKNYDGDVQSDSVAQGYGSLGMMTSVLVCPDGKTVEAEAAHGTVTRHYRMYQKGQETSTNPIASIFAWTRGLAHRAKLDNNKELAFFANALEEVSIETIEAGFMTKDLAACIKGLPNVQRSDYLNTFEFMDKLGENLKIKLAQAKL
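IDH1-R132H (0.5 ug/mL) preincubated 30 min with compound, then NADPH (0.016 mM) and alpha-KG (2 mM) added; 80 min at RT, pH 7.5. Remaining NADPH coupled via diaphorase/resazurin to fluorescence (540/590 nm); concentration-response curves normalized to no-enzyme control.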
PKM2 activator: PKM2 (human) enzyme activation; Potency, µM (highest dose often 57.5 µM), for the others: at the top dose activation, actives largely listed as activators; P14618; AID 1631; 260,000 tested, 0.34% active; purified PKM2, Kinase-Glo ATP luminescence, activation; response scale: 0% is enzyme alone, no compound; also: potency is read from the fitted curve at half-maximal effect; nearly all actives have a fitted effect of over 55% in size
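ATP formation by purified human PK-M2, quantified via coupled luciferase luminescence after 1 h at room temperature with 0.1 mM ADP and 0.5 mM PEP final.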
GLS inh: blocks human kidney-isoform glutaminase activity; 410,000 tested, 0.21% active; Potency, µM (titrated, usually from 45.5 µM), without a hit: top-dose activity change, negative = inhibition, most hits filed as inhibitors; GLS enzymatic activity, qHTS titration; also: potency is read from the fitted curve at half-maximal effect
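Compounds were pin-transferred onto hKGA, after which L-glutamine (1 mM solution) and a detection mix of glutamate oxidase, HRP and Amplex Red were added. Initial and 30 min RT fluorescence reads were collected.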
LDHA block: inhibitors of human lactate dehydrogenase A. P00338. purified LDHA, NADH/diaphorase-resazurin fluorescence; hits give low values. activity change, % (values are at about 110 or 230 µM). 480,000 tested, 0.15% active. AID 1347041; in the data active = activity change below about -30%; inconclusive = mostly about -25% to -30%;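 also: plate controls were DMSO wells for no effect and wells without enzyme for full effect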
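Enzyme activity of human lactate dehydrogenase 5 (2 nM; 0.06 mM NADH, 0.2 mM pyruvate, 5 min, RT) is measured via a resazurin/diaphorase fluorescence readout of residual NADH.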
Numbers without * were called inactive; u = inconclusive; x = no result given; [ ] = remark or other dose. An excerpt weighted towards active compounds, which were near 1.4% of everything screened. Unless noted, calls follow the shape of the dose curve; as a rule, active = well fitted curve in the direction sought with a large enough effect; inconclusive = small, poorly fitted or top-dose-only effect, or another doubt; inactive = no such curve, though single readings can be large; an effect the other way counts as inactive or inconclusive. Unless noted, % is scaled to controls: 0 for no effect and ±100 for the full control effect.

SMILES	rTrxR1 inhibitor	TrxR1 substrate	IDH1 R132H inh	PKM2 activator	GLS inh	LDHA block
Oc1ccc(C=Nc2cccc3ccccc23)cc1	x	x	x	x	x	22.0
CCOC(=O)C1CCCN(C(=O)c2cc(-c3ccncc3)nc3ccccc23)C1 (stereo not given)	7.6%	2.6%	2.2%	x	-1.1%	-1.9
COc1ccccc1-c1nc(S(=O)(=O)c2ccccc2)c(N2CCCCC2)o1	0.891µM*	6.6%	0.0%	x	2.1%	-7.0
Cc1cc2c(s1)c1cnn(Cc3ccc(F)cc3Cl)c(=O)c1n2C	x	x	x	x	x	-8.1
Cc1ccc(S(=O)(=O)Cc2ccc(C(=O)O)o2)cc1	25.1µM*	-0.1%	7.4%	-4.4%	12.6µM*	1.9
NCC1CCN(CCc2ccc(F)cc2)CC1	x	x	x	x	x	6.9
Cc1ccnc(SCc2cc(=O)c(OC(=O)c3ccc(S(=O)(=O)N4CCCC4)cc3)co2)n1	28.2µM*	3.5%	-5.3%	u	1.7%	0.3
O=C(NCc1ccco1)c1cccc2c1C(=O)c1ccc(/C=C/c3ccccc3)cc1S2(=O)=O	22.4µM*	-1.7%[57.1 µM]	-8.0%	x	u	3.0
Oc1ccccc1CNc1ccc(Br)cn1	-3.0%	-5.8%	8.3%	31.6µM*	26.7%	-3.6
COC(=O)/C(=C\c1ccc([N+](=O)[O-])o1)NC(=O)c1ccccc1	31.6µM*	-15.1%	4.5%	-4.1%	-2.1%	0.7
CCOc1c(Cl)cc(CNc2ccc(N3CCCC3)cc2)cc1OC	12.6µM*	-8.8%	17.5%	-2.7%	-16.3%	18.2
COc1cccc(C(=O)NC(=S)Nc2cccnc2)c1	u	-3.3%	1.7%	-14.6%	27.5%	-12.7
COC(=O)c1cccc(NC(=O)C(NC(=O)c2ccccc2C)C(C)C)c1 (stereo not given)	x	x	x	x	x	-2.7
Cc1ccc(-c2cc(C(=O)Nc3nccs3)c3ccccc3n2)cc1	x	x	x	x	x	3.0
C#CCOCCOCCOCCNc1nc(N2CCN(C(=O)[C@H](CCCCN)n3cc(CN)nn3)CC2)nc(N2CCN(C(=O)[C@H](CCCCN)n3cc([C@@H](N)[C@H](C)CC)nn3)CC2)n1	44.7µM*	12.3%	9.8%	x	1.5%	0.5
Cc1cc(C)c(C#N)c(SCCS(=O)(=O)c2ccc(C(C)(C)C)cc2)n1	18.1%	-3.8%	2.4%	5.1%	5.1%	-5.3
O=C(N/N=C/c1ccc(O)c(O)c1)c1cccc(S(=O)(=O)N2CCCC2)c1	-1.5%	-5.0%	-5.2%	x	11.2µM*	10.2
Cc1ccc(NC(=O)CN2C(=O)N/C(=C\c3cccn3-c3ccc(C(=O)NC#N)cc3)C2=O)cc1	x	x	x	x	x	-37.0*
COc1ccc(Nc2ccccc2N)cc1	2.3%[57.1 µM]	-1.7%[57.1 µM]	4.8%	-0.4%	10µM*	6.8
CCOC(=O)CSC1=C(C#N)C(c2ccccc2OCC)C(C(=O)OCC)C(=O)N1 (stereo not given)	-5.3%	-7.7%	5.7%	-1.1%	25.4%	0.1
CC(C)C(NC(=O)c1ccccc1)C(=O)OCC(=O)N1CCCC1 (stereo not given)	13.3%	-2.1%	-8.8%	x	3.2%	-9.8
COc1cc([C@@H]2[C@H]3CNCC=C3C(C#N)=C(N)C2(C#N)C#N)ccc1OC(C)C	-20.3%	6.3%[57.1 µM]	u	-3.5%	-1.2%	0.1
CN(N=Cc1ccccc1)C(=S)Nc1ccccc1	x	x	-9.8%	x	15.8µM*	-13.4
Cc1cc(C)c2c(c1)NC(C(=O)O)C1CC=CC21 (stereo not given)	3.98µM*	1.7%	-7.6%	1.1%[11.5 µM]	10µM*	-0.4
C=CCn1c(SCC(C)=O)nc2scc(-c3ccc(C)o3)c2c1=O	-63.9%	6.4%[57.1 µM]	1.3%	13.8%	2.0%	-7.2
SMILES	rTrxR1 inhibitor	TrxR1 substrate	IDH1 R132H inh	PKM2 activator	GLS inh	LDHA block
COCCCNC(=O)COc1ccc(S(=O)(=O)Nc2ccccc2)cc1	2.7%[57.1 µM]	-6.4%	5.6%	14.1µM*	20.0%	-5.2
Cc1cc2c(s1)c1cnn(Cc3cc(F)cc(F)c3F)c(=O)c1n2C	x	x	x	x	x	-7.2
CC(C)C1CCC(C)C(C2(C#N)C(N)=C(C=O)CC2(C#N)C#N)C1=O (stereo not given)	x	x	x	x	x	13.5
Cc1ccc(-c2nn(-c3ccccc3)cc2C2SCC(=O)N2Cc2ccccc2)o1 (stereo not given)	56.2µM*	13.7%	0.0%	u	-17.8%	0.9
N#Cc1ccc(C(=O)Nc2ccc(NC(=O)c3cc4ccccc4o3)cc2)c(F)c1	x	x	x	x	x	-18.0
O=C1C=CC(=O)N1CCCCCCN1C(=O)C=CC1=O	0.708µM*	5.8%	3.6%	-69.5%	-13.0%	-9.2
CCOC(=O)c1c(-c2ccc(C)o2)csc1NC(=O)COC(=O)c1cccs1	u	12.0%	-1.4%	3.16µM*	2.5%	2.4
CC(=O)NC1=CC(=O)c2nonc2C1=O	u	7.08µM*	x	x	x	15.0
O=C(CN1CCN(c2ccc([N+](=O)[O-])c3cnccc23)CC1)Nc1cccc(F)c1	x	x	x	x	x	44.0
C=CCn1c(SCC(=O)NC2CCCC2)nc2scc(-c3ccco3)c2c1=O	35.5µM*	-3.2%	1.6%	18.9%	-0.2%	-0.4
O=C(C(=Cc1ccccc1)c1ccccc1)c1ccccc1	x	x	x	x	5.5%	2.9
S=C(NCc1ccc(Cl)cc1)NC1CC2CCC1C2 (stereo not given)	x	x	x	x	x	2.1
COc1cc(NC(=O)CN(c2cc(C)cc(C)c2)S(=O)(=O)c2c(C)[nH]c(=O)[nH]c2=O)cc(OC)c1	18.9%	-3.3%	12.5%	x	4.1%	-2.0
O=C(CCN1C(=O)/C(=C/c2ccco2)SC1=S)Nc1ccc(O)cc1C(=O)O	u	-0.9%[57.1 µM]	1.4%	x	37.3%	18.4
Cc1cc(C)c2cc(C(O)c3nnnn3Cc3ccccc3)c(=O)[nH]c2c1 (stereo not given)	9.7%	17.7%	5.8%	12.6µM*	4.9%	-3.7
CN1CCN(S(=O)(=O)c2ccc3c(c2)OCCO3)CC1	1.7%	-3.1%	7.5%	11.1%	-13.8%	-1.5
O=C(Nc1ccc(NC(=O)c2ccc(Cl)cc2Cl)cc1)c1ccc2c(c1)OCO2	14.5%	6.9%	0.7%	-1.3%	-3.9%	-0.6
Cc1oc2cc(OC(=O)c3ccc4c(c3)OCO4)ccc2c(=O)c1-c1ccccc1	x	x	x	x	x	-30.3*
CC(=O)c1cccc(OCc2cc(C(=O)N(C)CCc3ccccn3)no2)c1	-27.7%	-1.8%	-22.3%	-4.4%	7.9%	-7.8
CCCOc1ccc(NC(=O)c2cccc(Cl)c2)c2cccnc12	x	x	x	x	x	15.6
CC(C)(O)C#Cc1ccc(C(=O)N2CCCC(CNS(=O)(=O)c3cccs3)C2)o1 (stereo not given)	12.6µM*	0.8%	13.2%	x	17.5%	-10.6
O=C(CCc1ccc(F)cc1)N1CCC(c2nc3ccccc3s2)CC1	x	x	x	x	x	4.9
COc1ccc(C(=O)N/C(=C\c2ccc(-c3cccc(C(F)(F)F)c3)o2)C(=O)NC(C)C)cc1	x	x	x	x	x	-1.8
O=C1NC[C@H](Cc2ccc(O)cc2)N(C[C@@H]2CCCN2C[C@H](Cc2ccc(O)cc2)N2C[C@H](Cc3ccccc3)N(CC3CCCCCC3)C(=O)C2=O)C1=O	x	x	x	x	32.9%	-2.4
C=CCn1c(SCC(=O)NCCCC)nc2scc(-c3ccco3)c2c1=O	44.7µM*	-1.9%	3.6%	u	-13.1%	1.4

Screening data from PubChem.
